Six1-Eya2 inh: blocks human Six1 binding to Eya2; AID 651725; activity change, % (test concentration not listed); Q15475+O00167; hit rate 0.56% among 360,000; AlphaScreen GST-Six1/His-Eya2 binding, biochemical; active compounds read low; in the data active = activity change below about -65%; inconclusive = mostly about -30% to -63%; also: % is scaled to controls: 0 for no effect and ±100 for the full control effect
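AlphaScreen luminescence read after one hour at 37 °C in darkness. Pin-transferred compounds met GST-Six1 and His-Eya2 protein (5X stock 250 nM/500 nM) plus glutathione donor and Ni-chelate acceptor beads (5X, 50 ug/mL).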
JMJD2A Tudor inh: JMJD2A Tudor domain (human) inhibition | AlphaScreen JMJD2A-Tudor / H3K4me3 peptide binding | Potency, µM (series often up to 114 µM), for the others: at the top dose activity change, negative = inhibition, hits mostly inhibitors | hit rate 4.4% among 390,000 | AID 504339; also: potency is read from the fitted curve at half-maximal effect; % is scaled to controls: 0 for no effect and ±100 for the full control effect; nearly all actives have a fitted effect of over 50% in size
BAZ2B inh: inhibitors of human BAZ2B bromodomain | Q9UIF8 | AlphaScreen BAZ2B-H3K14Ac peptide displacement | Potency, µM (highest dose often 114 µM), for the others: at the highest dose activity change, negative = inhibition, most hits filed as inhibitors | hit rate 4.4% among 360,000 | AID 504333; also: potency is read from the fitted curve at half-maximal effect; % is scaled to controls: 0 for no effect and ±100 for the full control effect; nearly all actives have a fitted effect of over 60% in size
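AlphaScreen displacement: compounds (up to 110uM) incubated 30 min at room temperature with a preformed 50 nM BAZ2B/50 nM biotinylated H3K14Ac peptide complex in PBS pH 7.4 with Tween-20. Donor and acceptor beads at 10 ug/mL final added, 20 min light-protected before reading.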
HP1b binding inh: HP1-beta chromodomain-methylated histone interaction inhibition; Potency, µM (highest dose often 114 µM), without a hit: at the top dose activity change, negative = inhibition, most hits filed as inhibitors; AlphaScreen HP1-beta / biotin-H3K9me3 peptide binding; AID 540317; P83916; hit rate 0.56% among 390,000; also: potency is read from the fitted curve at half-maximal effect; nearly all actives have a fitted effect of over 70% in size
Target sequence (P83916 whole entry, looked up): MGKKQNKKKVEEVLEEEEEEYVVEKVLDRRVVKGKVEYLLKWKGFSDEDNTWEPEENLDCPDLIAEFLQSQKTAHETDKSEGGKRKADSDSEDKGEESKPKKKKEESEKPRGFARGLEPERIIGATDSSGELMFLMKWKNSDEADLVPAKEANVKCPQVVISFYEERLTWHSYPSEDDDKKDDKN
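AlphaScreen: HP1-beta (50 nM) preformed 30 min with biotin-H3(1-18)K9me3 peptide (50 nM) in PBS pH 7.4, 0.01% Tween-20. Compound added for 30 min at RT, then streptavidin donor/nickel chelate acceptor beads (10 ug/mL) for 30 min.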
CtBP-E1A blk: inhibitors of CtBP/E1A interaction; AlphaScreen GST-E1A/His-CtBP binding, 1536-well; active compounds read low; activity change, % (concentration not given with the values); hit rate 0.49% among 340,000; AID 651724; in the data active = activity change below about -65%; inconclusive = mostly about -30% to -63%; also: % is scaled to controls: 0 for no effect and ±100 for the full control effect
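GST-E1A and His-tagged CtBP (125 nM each as 5X stock) were preincubated with pin-transferred compound for 2 h at 37 °C in the dark, then glutathione donor and nickel acceptor beads were added for 1 h before AlphaScreen reading.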
G9a block: G9a (human) methyltransferase inhibition; Potency, µM (titrated, usually from 102 µM), without a hit: at the highest dose activity, negative = inhibition, usual class: inhibitors; AID 504332; G9a H3K9 monomethylation, AlphaScreen, 2 h; hit rate 8.8% among 350,000; also: potency is read from the fitted curve at half-maximal effect; % is scaled to controls: 0 for no effect and ±100 for the full control effect; nearly all actives have a fitted effect of over 75% in size
Target sequence (Q96KQ7 913-1193 limits assumed): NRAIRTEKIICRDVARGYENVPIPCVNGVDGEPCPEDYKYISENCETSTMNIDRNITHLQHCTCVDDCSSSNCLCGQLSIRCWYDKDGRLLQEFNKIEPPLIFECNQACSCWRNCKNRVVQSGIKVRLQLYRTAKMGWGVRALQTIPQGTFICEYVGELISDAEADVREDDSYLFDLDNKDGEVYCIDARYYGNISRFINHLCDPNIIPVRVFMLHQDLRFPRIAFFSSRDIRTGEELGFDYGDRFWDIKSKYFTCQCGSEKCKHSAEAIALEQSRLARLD
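AlphaScreen detection with an anti-monomethyl H3K9 antibody quantified product after a 2 h room-temperature reaction containing 500 nM biotinylated H3K9 peptide, 20 µM SAM and 20 nM enzyme, which had been preincubated 15 min with compound.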
Active calls of the source: *; ? = inconclusive; . = not tested or not shown; [ ] = dose if it differs, or a comment. In the library only some 10% were active in any assay of this set; here they are far more common. Unless noted, calls follow the shape of the dose curve; as a rule, active = well fitted inhibition curve with a large enough effect; inconclusive = small, poorly fitted or top-dose-only effect; inactive = no such curve, though single readings can be large or run the other way.

SMILES	Six1-Eya2 inh	JMJD2A Tudor inh	BAZ2B inh	HP1b binding inh	CtBP-E1A blk	G9a block
Nc1ccc(C(O)(C(F)(F)F)C(F)(F)F)cc1	4	?	-3%	13%	-3	22%
Oc1c(CN2CCOCC2)cc(-c2ccccc2)cc1CN1CCOCC1	-7	-25%	-37%	21%	-2	0%
CCOc1ccc2ncc(S(=O)(=O)c3ccccc3)c(N3CCN(c4ccccc4)CC3)c2c1	5	?	.	-15%	-1	.
O=C(CCc1ccccc1)NCc1ccccc1	8	-13%	5%	24%	.	9%
S=C(NCCCc1cnc[nH]1)NCCCN(Cc1ccc(Cl)cc1)c1cc(-c2ccccc2)ccn1	.	56µM*	.	?	.	.
COc1ccc(N(CCC(=O)Nc2ccccc2F)S(=O)(=O)c2ccc(C)cc2C)cc1	-5	-13%	2%	24%	7	-19%
O=[N+]([O-])c1cc(S(=O)(=O)Nc2ccccc2)ccc1Nc1ccccc1	-30	22µM*	.	?	?	.
O=C(CN1CCN(Cc2ccccc2)CC1)NNC(=O)c1ccc(Cl)cc1	2	-6%	13%	17%	-10	50µM*
Cc1ccccc1N1C(=O)CC(Nc2ccc3c(c2)OCO3)C1=O (centres undefined)	-2	-28%	?	3%	-10	40µM*
CC1(C(=O)NCc2cccc3ccccc23)CCN1Cc1cccc2c1OCO2 (centres undefined)	-13	.	.	.	-7	.
CC(=O)N1CCN(CC(=O)Nc2ccc(C)c(S(=O)(=O)N(C)C)c2)CC1	-6	5.6µM*	79µM*	?	-1	4.5µM*
COC(=O)c1ccc(N)cc1O	4	-16%	5%	20%	-3	1%[59 µM]
O=C(NCCCc1ccccc1)c1cnc2n(c1=O)CCS2	-1	-8%	16%	32%	-11	-10%[12.7 µM]
O=C(c1ccco1)N1CCN(C2CCCC2)CC1	1	3.2µM*	-4%	?	4	?
NS(=O)(=O)c1ccc(NC(=O)CSc2nc3ccccc3[nH]2)cc1	2	4%	-22%	39%	-3	-51%
O=C(CCn1c(=O)oc2ccccc21)NCc1ccc2c(c1)OCO2	?	8%	5%	30%	-13	3%
CCN(CC)c1ccc(NC(=S)NC(=O)C2CCC2)cc1	?	45µM*	22µM*	?	?	40µM*
CCn1c(=O)n(CC)c2cc(N3CCCC3)c(NC(=O)c3ccccc3OC)cc21	-20	?	45µM*	?	-25	35µM*
O=C(c1ccco1)N1CCN(C(=O)c2cc(-c3ccccn3)nc3ccc(Cl)cc23)CC1	-87*	-6%[57.1 µM]	-30%	-15%	-92*	?
CC1/C(=N/O)CC(c2ccco2)NC1c1ccco1 (centres undefined)	2	-10%	-1%	12%	8	11%[59 µM]
COc1cccc(C(c2sc3nc(-c4ccco4)nn3c2O)N2CCCC2)c1 (centres undefined)	.	-18%	-21%	18%	.	14µM*
O=C1NCCCC1C(=O)N/N=C/c1ccc([N+](=O)[O-])cc1 (centres undefined)	3	-3%	1%	53%	.	-4%
Cc1ccc(N=Cc2sc(O)c3ccccc23)cc1	8	14%[57.1 µM]	33%	67%	18	8.9µM*
O=S(=O)(NC1CCCC1)c1cc(F)ccc1F	2	-5%	-18%	25%	-9	68%
Cc1cc(C)c2[nH]c(=O)c(C(c3nnnn3CC3CCCO3)N3CCCC(C)C3)cc2c1 (centres undefined)	1	-31%	-6%	-4%	1	18µM*
SMILES	Six1-Eya2 inh	JMJD2A Tudor inh	BAZ2B inh	HP1b binding inh	CtBP-E1A blk	G9a block
Cc1c(Br)c(O)c(Br)c2sc(=O)oc12	?	45µM*	?	28µM*	-10	3.5µM*
CCCCNC(=O)CS(=O)Cc1nc(-c2cccs2)oc1C (centres undefined)	5	-9%	-2%	35%	-4	50µM*
CN(C)c1ncnc2ccc(-c3cccnc3)cc12	.	.	.	.	.	5%[0.501 µM]
Cc1noc(C)c1NC(=O)N(C)C[C@H]1OCc2cn(nn2)CCCC(=O)N([C@@H](C)CO)C[C@@H]1C	0	.	.	.	0	.
CC(C)CC(NC(=O)/C(=C\c1ccco1)NC(=O)c1ccco1)C(=O)O (centres undefined)	-6	2%	-28%	51%	11	32µM*
NS(=O)(=O)c1ccc(NC(=O)CCC(=O)c2ccc(Cl)s2)cc1	-4	-10%	0%	17%	2	5%
O=C1CC(c2ccc(O)c(O)c2)Oc2cc(O)cc(O)c21 (centres undefined)	-30	79µM*	-11%	-4%	-21	-44%[2.33 µM]
Cc1sc(NC(=S)NC(=O)c2ccco2)c(C(N)=O)c1C	-1	-15%[11.4 µM]	-2%	3%	.	40µM*
COc1ccc(N2CCN(CC(=O)Nc3sccc3C#N)CC2)cc1	-12	-35%	?	2%	-10	-1%[59 µM]
CN(C)S(=O)(=O)c1ccc(N2CCCC2)c(C(=O)NNC(=O)COc2ccc(Cl)cc2)c1	-17	-10%	-17%	18%	0	?
Cc1ccc2nc(N/N=C/c3ccco3)cc(C)c2c1	-10	?	45µM*	-4%	-15	?
COc1ccc(/C=C/C=N/NC(=O)COc2ccc(OC)cc2)cc1	-4	-12%	-2%	17%	-5	4%[59 µM]
CNC(=O)c1c(NC(=O)CCS(=O)(=O)c2ccc(Cl)cc2)sc2c1CCN(C(=O)OC)C2	-2	-19%	-5%	12%	1	50µM*
CCc1ccc(C2CC(c3ccccc3)n3ncnc3N2)cc1 (centres undefined)	3	-33%	4%	29%	-2	79µM*
CC(=O)Oc1ccc(/C=C/c2nc3ccccc3c(=O)o2)cc1	-20	-21%	9%	24%	-20	.
CCOc1cccc(C(=O)NC(=S)Nc2cccnc2)c1	-2	?	-33%	7%	4	10µM*
COc1cc(/C=N/N(C)c2ccccc2)cc(Cl)c1O	-25	25µM*	45µM*	22µM*	-24	?
CC(C)CC(NC(=O)/C(=C/c1ccco1)NC(=O)c1ccc(Br)o1)C(=O)O (centres undefined)	-9	-18%	-12%	28%	.	34%[0.501 µM]
CCc1ccc(OCC(=O)NNC(=S)NC(=O)C2CCCCC2)c(Br)c1	-10	?	-12%	9%	-6	?

Assay outcomes (PubChem BioAssay)
